These results are taken from PubChem BioAssay (EPA / NIEHS).

Where “and” joins values, the source holds several entries; their conditions need not be identical. Equal values may be shown once. Calls of active or inactive are those of the source. Rule for the calls: active = hit-call score of the fitted dose curve at least 0.9, where 1 is the maximum; inactive = score below 0.9.

Read-out in the test: Interleukin 2 (IL2), IL2 (gene 3558)
The test is described as follows: BSK_BT_xIL2: BioMAP Diversity Plus: BT Assay for Interleukin 2 (IL2) Biomarker Activity (AID 2284245). To be noted: primary human B cells with PBMC. As to the method: BSK_BT is a cell-based, multiplexed-readout assay that uses B cell and peripheral blood mononuclear cells, a human vascular primary cell co-culture, with measurements taken at 24 hours after chemical dosing in a microplate: 96-well plate.BSK_BT_xIL2 is an assay component measured in the BSK_BT assay. It measures secreted IL-2 related to regulation of gene expression using LumineX xMAP technology.Data from the assay component BSK_BT_xIL2 was analyzed at the endpoint, BSK_BT_xIL2, in the positive analysis fitting direction relative to DMSO as the negative control and baseline of activity. Using a type of cytokine quantitation reporter, gain or loss-of-signal activity can be used to understand protein changes. To generalize the intended target to other relatable targets, this assay endpoint is annotated to the 'cytokine' intended target family, where the subfamily is 'interleukins'.
The levels of cell surface (or secreted, indicated by the prefix "s") biomarker endpoints were measured by ELISA. Overt cytotoxicity to cells in confluent adherent cultures (all systems other than the BT system) was assessed by measuring total protein levels using sulforhodamine B (SRB) staining in parallel cultures at the time of biomarker measurements, indicated as SRB endpoints. For proliferation assays for adherent cell types, individual cell types are cultured at sub-confluence and relative cell numbers quantified by SRB staining at time points optimized for each system (48 h: 3C and CASM3C systems; 72 h: BT and HDF3CGF systems; 96 h: SAg system). SRB was performed by staining cells with 0.1% SRB after fixation with 10% TCA and reading wells at 560 nm.Viability and proliferation of PBMC (T cells) was quantified by Alamar Blue reduction for the SAg and BT systems. For PBMC viability (referred to as PBMC Cytotoxicity within the assay endpoint names), cells were plated (75,000/well in a 96-well plate) and then chemical samples added for 1 h before addition of activators, SEB and TSST-1 (20 ng/mL final concentration each). Cells were incubated for 90 h. Then, Alamar Blue (20 uL/well) (Invitrogen, Cat DAL1100) was added for 6 h, and the plates were read with a fluorescence microplate reader at 546/580 nm (excitation/emission). For PBMC proliferation, cells were plated and activated as above but incubated for only 16 h prior to addition of Alamar Blue. Plates were read after 6 h.
Turning to `Oc1cccc2ccccc12`, the outcome was inactive.
On the same count and under the same terms, then `CC(C)CC(=O)CC(C)CC(C)C` (stereo not given), with “inactive”.
Broadly, the AC50 is the concentration giving half of the maximal activity seen. As to `CCCCCCCCCCCCCCCCCC[N+](C)(C)C`, the concentration at half-maximal activity (AC50) was 1.81 µM (active).
In the case of `CCCCCCC(O)CCCCCCCCCCC(=O)OC` (stereo not given), the outcome was inactive.
On to `OC(C(F)(F)F)(C(F)(F)F)C(O)(C(F)(F)F)C(F)(F)F`, for which the AC50 was 46 µM (active) and 48.1 µM (active).
For `Cc1cc(-n2nc3ccc(Cl)cc3n2)c(O)c(C(C)(C)C)c1`, the result was inactive.
Still for that read-out and setting: then `Sc1nc2ccccc2s1`, with “inactive”.
Turning to `CN(C)c1ccc(C(c2ccccc2)c2ccc(N(C)C)cc2)cc1`, the half-maximal activity concentration (AC50) was 34.3 µM (active).
Consider `O=C(C(=O)c1ccccc1)c1ccccc1`, for which the outcome was inactive.
Still for that read-out and setting: then `CC[N+](CC)(CC(=O)Nc1c(C)cccc1C)Cc1ccccc1`, with “inactive”.
On the same count and under the same terms, the entry for `CCCCCCCCCC/C=C/C1CC(=O)OC1=O` (stereo not given) is “inactive”.
As for `CN(C)CCC(c1ccc(Cl)cc1)c1ccccn1` (stereo not given), the result was inactive.
Still for that read-out and setting: the entry for `Cc1cccnc1` is “inactive”.
On to `COC(=O)/C=C\C(=O)OC`, for which the AC50 is 12.8 µM (active).
In the case of `CCCCCCCCCCC1CO1` (stereo not given), the outcome was inactive.
